Calb biofilm kill: clotrimazole potentiators killing Candida biofilms, primary screen, with clotrimazole, Alamar Blue; C. albicans biofilm + clotrimazole; inhibition, % at 6 µM; hit rate 0.14% among 85,000; AID 834, 2007;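 active = inhibition above 20%; inactive = inhibition below 20%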;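 note: preformed 24 hr biofilms exposed to compound for 48 hr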
PLK1 kinase inh: human PLK1 kinase inhibitors, primary screen, biochemical, TR-FRET | Serine/threonine-protein kinase PLK1 (Homo sapiens), P53350 | recombinant PLK1 kinase, TR-FRET peptide phosphorylation | inhibition, % at 10 µM | hit rate 0.53% among 97,000 | AID 619, 2007;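 active = inhibition of 50% or more in the single-concentration screen; inactive = inhibition below 50%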
Plk1 PBD FP: Plk1 polo box domain binding inhibitors, primary screen, biochemical, fluorescence polarization; Serine/threonine-protein kinase PLK1 (Homo sapiens), P53350; Plk1 PBD phosphopeptide binding; inhibition, %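 (tested at about 20 µM)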; hit rate 0.13% among 97,000; in the data active = inhibition above about 34%, passing the limit was not always enough
CD11b adhes inh: inhibitors of CD11b/CD18 adhesion to fibrinogen, primary screen, K562 cells, luminescence; Integrin beta-2 (Homo sapiens) + Integrin alpha-M (Homo sapiens), P05107+P11215; ATPlite luminescence; Mn2+ added to activate the integrin; inhibition, % at 10 µM; hit rate 0.54% among 93,000; AID 1497, 2009;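 active = primary inhibition of 50% or more at 10 µM, then 40% or more on retest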
Target sequence (P05107 whole entry, looked up, other chains not shown): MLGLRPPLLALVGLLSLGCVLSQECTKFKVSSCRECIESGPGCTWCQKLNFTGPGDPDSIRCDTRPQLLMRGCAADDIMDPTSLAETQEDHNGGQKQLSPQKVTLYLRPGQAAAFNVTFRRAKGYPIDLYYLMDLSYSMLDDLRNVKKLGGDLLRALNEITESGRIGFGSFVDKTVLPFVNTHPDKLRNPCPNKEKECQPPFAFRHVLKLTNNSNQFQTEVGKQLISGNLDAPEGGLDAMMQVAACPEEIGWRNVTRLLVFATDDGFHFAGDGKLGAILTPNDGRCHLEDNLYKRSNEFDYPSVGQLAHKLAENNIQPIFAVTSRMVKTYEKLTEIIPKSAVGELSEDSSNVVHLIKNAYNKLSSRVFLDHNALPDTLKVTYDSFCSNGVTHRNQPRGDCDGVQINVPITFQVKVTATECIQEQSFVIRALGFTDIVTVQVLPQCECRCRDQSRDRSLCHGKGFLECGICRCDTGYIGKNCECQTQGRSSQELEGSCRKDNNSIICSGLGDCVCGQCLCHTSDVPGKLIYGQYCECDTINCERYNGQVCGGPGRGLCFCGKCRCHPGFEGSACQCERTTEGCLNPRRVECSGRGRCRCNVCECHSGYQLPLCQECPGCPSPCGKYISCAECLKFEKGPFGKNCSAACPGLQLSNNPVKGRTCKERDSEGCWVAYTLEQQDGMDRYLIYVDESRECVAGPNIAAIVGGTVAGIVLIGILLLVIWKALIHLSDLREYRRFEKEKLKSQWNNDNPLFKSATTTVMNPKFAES
CD11b adhes enh: enhancers of CD11b/CD18 adhesion to fibrinogen, primary screen, K562 cells, luminescence; activation, % at 10 µM; Integrin beta-2 (Homo sapiens) + Integrin alpha-M (Homo sapiens), P05107+P11215; ATPlite luminescence; hit rate 0.07% among 93,000;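 active = 10 µM primary screen giving 50% or more activity, confirmed by 40% or more on retest at that dose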
PBD redox DR: redox cycling hydrogen peroxide generation, dose response, artefact control for Plk1 PBD inhibitor project, biochemical. shares compounds with Plk1 PBD FP. redox cycling H2O2 generation, DTT, counter-screen. EC50, µM. 120 tested, under 10 active. AID 876, 2007; call rule not given here
Each line names hits and unclear results; the compound was inactive in the other large screens (follow-up assays come after a bar, where shown). Rows were chosen to be rich in hits. Some 1.1% of all compounds tested hit in one or more screens of this group.

Cc1nc(CN2CCN(C(=O)c3ccc(C(C)(C)C)cc3)CC2)cs1	none
Cn1c(=O)c2c(ncn2CCCc2ccccc2)n(C)c1=O	Plk1 PBD FP 51 | PBD redox DR inactive
CCCSc1nc(N2CCOCC2)c2c(c1C#N)CCCC2	Plk1 PBD FP 51 | PBD redox DR inactive
COc1ccc2c(c1OC)C(=O)OC2CC(=O)O (stereo not given)	Plk1 PBD FP 40 (no result: CD11b adhes inh, CD11b adhes enh) | PBD redox DR inactive
COC(=O)N/N=C\c1c(C)nn(-c2ccccc2)c1Cl	none (no result: Calb biofilm kill, PLK1 kinase inh, Plk1 PBD FP)
Nc1cc(-c2ccc(Br)cc2)nn1S(=O)(=O)c1cccc2nsnc12	Plk1 PBD FP 47 (no result: Calb biofilm kill) | PBD redox DR inactive
Cc1onc(-c2ccccc2)c1C(=O)OCC(=O)Nc1ccc2c(c1)OCO2	none
Cc1ccc(CNC(=O)c2cc3c(=O)n(C)c4ccccc4c3n2C)cc1	Plk1 PBD FP 62 | PBD redox DR inactive
O=C(COc1ccccc1)Nc1ccc(S(=O)(=O)N2CCOCC2)cc1	Plk1 PBD FP 40 (no result: CD11b adhes inh, CD11b adhes enh) | PBD redox DR inactive
O=C(CSCc1ccc(F)cc1)Nc1ccccc1	none (no result: Calb biofilm kill)
CCC(Sc1nc2n[nH]c(C)c2c(=N)n1-c1ccc(C)c(Cl)c1)C(=O)N1CCOCC1 (stereo not given)	none (no result: PLK1 kinase inh, Plk1 PBD FP)
CC(=O)N(/N=C1\Sc2ccccc2C1=O)c1cccc(C)c1	Plk1 PBD FP 77 | PBD redox DR inactive
Cc1ccc2cc(C)c3nnc(SCC(=O)Nc4nc5c(s4)CCCC5)n3c2c1C	none (no result: Calb biofilm kill, CD11b adhes inh, CD11b adhes enh)
CC(C)Nc1nnc(SCC(=O)c2c(N)n(Cc3ccccc3)c(=O)n(C)c2=O)s1	Plk1 PBD FP 45 (no result: CD11b adhes inh, CD11b adhes enh) | PBD redox DR inactive
CCn1c(SCC(=O)NCc2ccco2)nnc1-c1c[nH]c2ccccc12	none
CCOc1ccc(/C=N/OCC(=O)NCc2ccc3c(c2)OCO3)cc1OC	none (no result: Calb biofilm kill, PLK1 kinase inh, Plk1 PBD FP)
O=C(NC(NC(=S)Nc1ccc(Cl)cc1Cl)C(Cl)(Cl)Cl)c1cccc([N+](=O)[O-])c1 (stereo not given)	Plk1 PBD FP 56 (no result: Calb biofilm kill, CD11b adhes inh, CD11b adhes enh) | PBD redox DR inactive
Cc1ccc(/C=C/C(=O)c2cc(Br)ccc2OC(=O)c2ccco2)cc1	none (no result: Calb biofilm kill)
Cc1cc(C)c(C#N)c(SCC(=O)c2ccc(Cl)cc2Cl)n1	none (no result: CD11b adhes inh, CD11b adhes enh)
CN1CCN(CCCNC(=O)c2cn(C)c3ccc(S(=O)(=O)N(C)C)cc3c2=O)CC1	none
CCn1ccc(C(=O)Nc2ccc(N(C)C(C)=O)cc2)n1	Plk1 PBD FP 52 (no result: Calb biofilm kill) | PBD redox DR inactive
Cc1cccc(C)c1NC1=NC(=S)N(c2ccccc2)C12CCOC(C)(C)C2 (stereo not given)	Plk1 PBD FP 111 | PBD redox DR inactive
O=C1C(C2=C(O)c3ccccc3C2=O)=Nc2ccccc21	Plk1 PBD FP 66 (no result: Calb biofilm kill, CD11b adhes inh, CD11b adhes enh) | PBD redox DR 29
CCn1c(SCC(N)=O)nnc1-c1ccc(S(=O)(=O)N2CCN(C)CC2)cc1	Plk1 PBD FP 44 | PBD redox DR inactive
COc1cc(OC)cc(C(=O)NCCCN2CCOCC2)c1	Plk1 PBD FP 53 (no result: CD11b adhes inh, CD11b adhes enh) | PBD redox DR inactive
O=C(O)C1C2C=CC(C2)C1C(=O)Nc1ccc2c(c1)OCCO2 (stereo not given)	none
CCC(C)NCCCCOc1ccc(C)cc1[N+](=O)[O-] (stereo not given)	none (no result: Calb biofilm kill, CD11b adhes inh, CD11b adhes enh)
COc1ccc(S(=O)(=O)Cc2ccc(C(=O)N3CCN(c4ccccc4)CC3)o2)cc1	none (no result: Calb biofilm kill, PLK1 kinase inh, Plk1 PBD FP)
CC(=O)N(C)c1ccc(NC(=O)c2ccccc2C(=O)O)cc1	none
COc1ccc2oc(=O)c(C(=O)N3CCN(C45CC6CC(CC(C6)C4)C5)CC3)cc2c1	none (no result: PLK1 kinase inh, Plk1 PBD FP, CD11b adhes inh, CD11b adhes enh)
COc1cccc(-n2c(SC)nnc2-c2c[nH]c3ccccc23)c1	none
CCOC(=O)CC(=O)CSc1nc2ccccc2c(=O)n1-c1ccc(C(=O)NCCOC)cc1	none
CCC(Sc1nc2n[nH]c(C)c2c(=N)n1-c1cccc(Cl)c1)C(=O)NCCOC (stereo not given)	Plk1 PBD FP 43 (no result: Calb biofilm kill, CD11b adhes inh, CD11b adhes enh) | PBD redox DR inactive
CCOC(=O)C(C)Sc1nnc(-c2c[nH]c3ccccc23)n1C (stereo not given)	none
CCc1noc(C)c1C(=O)N1CCOCC1	Plk1 PBD FP 41 | PBD redox DR inactive
CCN(CC)c1ccc(-n2c(O)c(C=C3N=c4ccccc4=N3)sc2=S)cc1	none (no result: Calb biofilm kill, PLK1 kinase inh, Plk1 PBD FP)
